These results are taken from PubChem BioAssay AID1626 (SRMLSC, 2009).

For orientation: inhibition means the relative decrease from the control value, in per cent.

Screen size: about 220,000 compounds; about 2,000 (0.91%) were called active. Not shown: some 2% with an inconclusive outcome. These entries were drawn from the full list. Measured potencies and affinities stand elsewhere. Unmarked numbers belong to inactive results. Rule as the data show it: inconclusive = inhibition above about 80% without an active follow-up result; inactive = below that; test concentration not stated here.

This experiment in a line: M. tuberculosis H37Rv growth inhibitors, H37Rv strain (AID 1626).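 Also: bacteria incubated seven days before Alamar blue readout; 0% = bacteria only wells and 100% = bacteria with antibiotic wells.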 To be noted: stronger effect = higher value, concentration not given here.
Consider `OCCC1CN(Cc2cccc(-n3cccn3)c2)CCN1Cc1ccccc1` (configuration not stated), for which the inhibition is -1.74%. Consider `CC(CCc1ccccc1)NC(=O)CSc1nc(N)cc(N)n1` (configuration not stated), for which the inhibition is -5.33%. Next, `COc1cccc(C2(O)CCN(Cc3ccncc3)CC2)c1`: -10.2%; `COc1cc2c(C(=O)O)c(C)n(C)c2cc1Br`: -0.16%. Next, `Cc1cnc(C(=O)NCc2ccc(Cl)cc2Cl)cn1`: -2.88%; `C#CCSc1nc(C)cc(C(=O)OCC)c1C#N`: -3.19%. As to `CCOC(=O)c1cc(C)nc(SC)c1C#N`, the inhibition is 2.58%. Next, `NC1=NC(c2ccccc2)=NC1(NC(=O)c1ccccc1)C(Cl)Cl` (configuration not stated): -0.7%; `COC(=O)c1ccc(OCC(O)CN(CCO)CC(O)Cn2ccc3ccccc32)cc1` (configuration not stated): 4.35%.

With `COc1ccc(OCC(O)CN(CCO)CC(O)Cn2ccc3ccccc32)cc1` (configuration not stated), the inhibition was 3.01%. Next, `Cc1ccsc1C(=O)C1CCCN(Cc2cc(F)ccc2-n2cccn2)C1` (configuration not stated): 10.8%; `CCN1CCN(C(=O)c2ccc(-c3nc4ccccc4s3)s2)CC1`: 0.41%. Under `COCCNC(=O)COC(=O)CSCc1nc2ccccc2s1` stands -1.53%; under `O=C(NC1CC1)c1ccc(-c2nc3ccccc3s2)s1`, 46.3%; under `Cc1noc(C)c1COC(=O)c1ccc(-c2nc3ccccc3s2)s1`, -10.8%.

For the molecule `O=S(=O)(NC1CCCCC1)c1ccc(Br)cc1`, the inhibition is 3.07%. Under `Cc1occc(=O)c1OCc1c(F)cccc1Cl` stands 1.78%; under `CC(C)CNC(=O)COc1ccc(Sc2ccc(OCC(=O)NCC(C)C)cc2)cc1`, 4.46%; under `CCc1nnc(NC(=O)CCC(=O)NCc2ccc(OC)cc2)s1`, -3.41%. Under `O=C(O)c1cccc(Cn2c(Cl)c(/C=N/NC(=O)c3cccc(O)c3)sc2=O)c1` stands -13.5%; under `Cc1ccc(NC(=O)CCC(=O)c2cccs2)c(O)c1`, -1.47%. Next, `Cc1ccc2nc(-c3ccc(NS(C)(=O)=O)cc3)cc(-c3ccccc3)c2c1`: 64.5%; `CCS(=O)(=O)Nc1cccc(-c2ccc3nnc(C)n3n2)c1`: -7.2%; `Cc1ccc2nc(-c3ccncc3)cc(-c3ccccc3)c2c1`: 9.15%. As to `CCOC(=O)c1cc(-c2ccccc2)nc2ccc(C)cc12`, the inhibition was 29.4%.

For `COC(=O)[C@@H]1CCCN1C(=O)CCc1nnc(C2CCCCC2)o1`, the inhibition is 3.78%. Next, `COc1ccc(NC(=O)O/N=C2/CCCc3ccc(OC)cc32)cc1`: -0.42%; `Cc1nc(CSc2ccc(Cl)cc2)cc(N2CCOCC2)n1`: -2.98%; `O=S(=O)(Cc1cc(N2CCOCC2)nc(-c2ccccn2)n1)c1ccccc1`: 2.59%.

In the case of `O=C(Nc1ccc2c(c1)OCO2)c1ccc(S(=O)(=O)N2CCCC2)cc1`, the inhibition is -0.32%. Next, `CCOc1ccc(NC(=O)c2ccc(CNc3c(N4CCCC4)c(=O)c3=O)cc2)cc1`: 67.9%; `CC(=O)Oc1c(Cl)cc(Cl)cc1/C=C/c1ccc2ccccc2n1`: 21.1%; `CCOc1cc(/C=C/c2ccc3cccc([N+](=O)[O-])c3n2)cc(Cl)c1O`: 0.72%. Next, `Nc1nccc(/C=C/c2c(F)cccc2Cl)n1`: 0.04%. As for `Fc1cccc(F)c1/C=C/c1ccc2ccccc2n1`, the inhibition was 7.53%. Next, `Clc1ccccc1OCc1nn[nH]n1`: -3.82%. Next, `Cn1cc2cccc([N+](=O)[O-])c2n1`: -0.35%; `O=C(/C=C/c1ccco1)Nc1ccc2c(c1)OCO2`: 2.3%; `Nc1nc(N2CCN(c3ccc(Cl)cc3)CC2)n[nH]1`: 6.82%. In the case of `CCCCc1ncc(CN2CCCC(C(=O)c3ccc(SC)cc3)C2)[nH]1` (configuration not stated), the inhibition is 1.38%.

Regarding `CSc1ccc(C(=O)C2CCCN(Cc3ccn[nH]3)C2)cc1` (configuration not stated), the inhibition is 2.84%.

Regarding `CCOC(=O)c1cc(-c2ccco2)nc2c1c(C)nn2-c1cccc(Cl)c1`, the inhibition is -0.03%.

As for `O=C(NCC1CCCCC1)c1cc([N+](=O)[O-])ccc1N1CCOCC1`, the inhibition was 6.09%.

Consider `CC(NC(=O)c1ccc(F)cc1)c1ccc2c(c1)CCCC2` (configuration not stated), for which the inhibition was 1.58%. As for `CC(NC(=O)c1ccccc1Br)c1ccc2c(c1)CCCC2` (configuration not stated), the inhibition is 6.54%.

Regarding `CCOC(=O)C(CC)Sc1ncnc2c1nnn2-c1ccc(F)cc1` (configuration not stated), the inhibition is 10.4%. Next, `CCC(Sc1ncnc2c1nnn2-c1ccc(F)cc1)C(=O)OC` (configuration not stated): 66.9%; `Cc1cc(C)cc(NC(=O)NCc2c(-c3ccccc3)noc2C)c1`: 1.42%.

In the case of `CCOc1ccc(NC(=O)C(CC)NC(=O)c2ccccc2CO)cc1` (configuration not stated), the inhibition was 3.2%. Under `CCOc1ccc(NC(=O)c2ccccc2O)cc1` stands 6.33%; under `CN(C)/C=N/c1cc(=O)n(Cc2ccccc2)c(=O)n1C`, -11.1%. In the case of `O=c1oc2ccccc2cc1-c1nc2ccccc2o1`, the inhibition was 8.96%. Under `COc1ccc2oc(=O)c(-c3nc4ccccc4o3)cc2c1` stands 2.35%; under `O=c1oc2ccc3ccccc3c2cc1-c1nnc(-c2ccccc2)o1`, 77.2%; under `COc1ccc(-c2nnc(-c3cc4c(ccc5ccccc54)oc3=O)o2)cc1`, -4.32%.

On to `C=CCn1c(-c2ccccc2)nc2nc3ccccc3nc21`, for which the inhibition is 5.61%. Under `CNC(=O)CSc1nnc(-c2ccncc2)n1Cc1ccccc1` stands -4.15%; under `CCOC(=O)CSC1=N/C(=C\c2cc(OC)c(OC)c(OC)c2)C(=O)N1C`, 0.23%; under `CCC1Oc2ccc(C)cc2N(Cc2cccc(C)c2)C1=O` (configuration not stated), 17.5%. For `CN(Cc1ncc[nH]1)C(=O)c1cc(COc2c(F)cccc2F)on1`, the inhibition is 0.91%. Under `Cc1ccc(/C=C/C(=O)N2CC(C)CC(C)C2)o1` (configuration not stated) stands 15.8%; under `O=C(/C=C/c1cccs1)N1CCCCC1`, 12.9%; under `O=C(/C=C/c1ccccc1[N+](=O)[O-])N1CCCCC1`, 3.44%. Next, `CC1CN(C(=O)/C=C/c2ccc([N+](=O)[O-])s2)CC(C)O1` (configuration not stated): 6.46%; `CCc1nc2ccccc2n1Cc1ccc(F)cc1`: 3.76%; `CCOC(=O)N1CCC(NC(=O)Cn2cc3c(n2)CCCC3)CC1`: -5.16%. As to `Cc1ccccc1C(C(=O)NC1CCCCC1)N(C(=O)CNC(=O)c1ccco1)c1cccnc1` (configuration not stated), the inhibition was 2.42%. In the case of `NC1=NCC(O)=C1c1nc2ccccc2[nH]1`, the inhibition is 4.96%. Under `Cc1ccc(C(=O)/C=C/c2cn(CC(O)CN3CCOCC3)c3ccccc23)cc1` (configuration not stated) stands 78.3%; under `COc1ccc(C(=O)/C=C/c2cn(CC(O)CN3CCOCC3)c3ccccc23)cc1` (configuration not stated), 15.2%; under `COc1ccc(C(=O)/C=C/c2cn(CC(O)CN3CCN(C)CC3)c3ccccc23)cc1OC` (configuration not stated), -1.8%. In the case of `CCCCN(C)CC(O)Cn1cc(/C=C/C(=O)c2cccs2)c2ccccc21` (configuration not stated), the inhibition was 32.9%.

Turning to `O=C(/C=C/c1cn(CC(O)CN2CCOCC2)c2ccccc12)c1cccs1` (configuration not stated), the inhibition is 4.21%. As for `O=Cc1cn(CC(O)CN2CCCCC2)c2ccccc12` (configuration not stated), the inhibition was -4.08%.

Turning to `C=CCNC(=O)c1ccc(-c2ccc([N+](=O)[O-])cc2)o1`, the inhibition was 2.72%.

With `COc1cccc(/C=C2\SC(=S)N(NC(=O)c3ccncc3)C2=O)c1`, the inhibition is -9.97%. Under `O=C(NCc1csc(-c2cccs2)n1)Nc1ccc(F)cc1F` stands -1.75%; under `Cc1cc(C)n(CC(O)Cn2c3ccc(Cl)cc3c3cc(Cl)ccc32)c(=O)n1` (configuration not stated), 3.67%; under `OCCNCC(O)Cn1c2ccccc2c2ccccc21` (configuration not stated), 3.13%. Next, `CCOc1ccc(N=c2scc(-c3ccc(OC)cc3)n2CCO)cc1`: 27.6%. Next, `OCCn1c(-c2ccccc2)csc1=Nc1ccccc1`: 3.23%; `Cc1cc(C)cc(C(=O)NCCCc2ccccc2)c1`: -1.21%; `CCN(CC)C(=O)C1CCCN(Cc2sccc2C)C1` (configuration not stated): -5.07%. For `Cc1nc(N)nc(COc2ccccc2)n1`, the inhibition was -5.7%. Next, `CCc1nc(N2CCCCC2)c2oc3ccccc3c2n1`: 22.4%; `CCc1nc(N2CCC(C)CC2)c2oc3ccccc3c2n1`: 21.7%; `O=C(NCCCn1ccnc1)C(=O)NCC(c1cccnc1)N1CCN(c2ccccc2)CC1` (configuration not stated): 0.94%. Under `COC(=O)/C(=N/Nc1ccccc1)N1CCCc2ccccc21` stands 38.7%; under `ClC(=C\c1ccccc1)/C=N/N1CCN(c2ccccn2)CC1`, -1.5%; under `CC(=O)Nc1ccc(NC(=O)CSc2ccc([N+](=O)[O-])cn2)cc1`, -4.39%. Next, `O=C(CSc1ccccn1)Nc1ccc2c(c1)OCCO2`: -16.3%. `Cc1cnc(C(=O)Nc2nnc(C)s2)cn1`: the inhibition was -5.75%. Under `CCSc1nnc(NC(=O)c2cnccn2)s1` stands 2.03%; under `O=C(Nc1nnc(SCc2c(Cl)cccc2Cl)s1)c1ccc2ncsc2c1`, 29.9%; under `O=C(Nc1nnc(SCc2ccc(F)cc2)s1)c1cccnc1Cl`, 7.86%.

On to `CSc1ncccc1C(=O)Nc1nnc(C2CC2)s1`, for which the inhibition was 0.73%. On to `CCSc1nnc(NC(=O)c2cccnc2Cl)s1`, for which the inhibition is -8.72%. Take `O=C(Nc1nnc(C2CC2)s1)c1ccncc1`: the inhibition is -4.03%. Next, `CC(=O)Nc1nnc(SCc2ccc(F)cc2)s1`: 1.23%; `COc1ccc(N2CCN(C(=O)C(C)(C)Oc3ccc(Cl)cc3)CC2)cc1`: 10.8%. Regarding `CCCCn1c(/C=C/c2ccco2)nc2ccccc21`, the inhibition was -4.08%. On to `CN(CCC(=O)Nc1ccc2c(c1)OCO2)Cc1ccccc1`, for which the inhibition was -7.11%.
